Values joined by “and” are separate entries in the source; they are usually repeats but may differ in a detail not shown here. Equal values may be shown once. About 2,000 (36%) of roughly 5,500 compounds were called active. Another 18% or so got no clear call; they are omitted. Rule as the data show it: active = normalized growth mostly below about 0.91 (no sharp cut-off); inconclusive = no clear call, values can overlap the other calls; inactive = mostly above about 0.92. This is one part of the list.
Assay: chemical genetic growth profiling, strain panel (AID 1159580);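 also: tested at 20 µM; growth read once vehicle control cultures reached saturation at 30 °C; 1 = growth at the plate median or of vehicle wells; lower values mean less growth of the strain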
Settings: S. cerevisiae deletion strains, growth OD

Measured: normalized growth

CC1=C(C(=O)O)N2C(=O)[C@@H](NC(=O)[C@H](N)C3=CCC=CC3)C2SC1 (some centres not stated)
inactive: locus YAL013W, strain DEP1, stronger effect = lower value 1 | locus YAL021C, strain ccr4, stronger effect = lower value 1.01 | locus YAL026C, strain drs2, stronger effect = lower value 1.03 | locus YAL030W, strain snc1, stronger effect = lower value 1.03 | locus YBL061C, strain skt5, stronger effect = lower value 1.03 | locus YBR009C, strain hhf1, stronger effect = lower value 1.02 | locus YBR021W, strain FUR4, stronger effect = lower value 1.02 | locus YBR023C, strain chs3, stronger effect = lower value 1.02 | locus YBR171W, strain sec66, stronger effect = lower value 1.04 | locus YBR229C, strain ROT2, stronger effect = lower value 0.953 | locus YBR231C, strain swc5, stronger effect = lower value 1.04 | locus YBR279W, strain paf1, stronger effect = lower value 1.01 | locus YCL011C, strain gbp2, stronger effect = lower value 1.03 | locus YCL016C, strain dcc1, stronger effect = lower value 1.02 | locus YCL029C, strain bik1, stronger effect = lower value 0.998 | locus YCL061C, strain MRC1, stronger effect = lower value 1.02 | locus YCL069W, strain vba3, stronger effect = lower value 1.02 | locus YCR088W, strain abp1, stronger effect = lower value 1.02 | locus YDL005C, strain med2, stronger effect = lower value 1.03 | locus YDL035C, strain GPR1, stronger effect = lower value 0.965 | locus YDL040C, strain nat1, stronger effect = lower value 1.02 | locus YDL074C, strain BRE1, stronger effect = lower value 0.987 | locus YDL101C, strain DUN1, stronger effect = lower value 0.98 | locus YDL185W, strain tfp1, stronger effect = lower value 0.977 | locus YDL192W, strain arf1, stronger effect = lower value 0.989 | locus YDR001C, strain nth1, stronger effect = lower value 1.01 | locus YDR069C, strain doa4, stronger effect = lower value 1.02 | locus YDR101C, strain arx1, stronger effect = lower value 0.988 | locus YDR137W, strain rgp1, stronger effect = lower value 1.03 | locus YDR159W, strain sac3, stronger effect = lower value 1.04 | locus YDR162C, strain NBP2, stronger effect = lower value 0.951 | locus YDR195W, strain ref2 0.992 | locus YDR297W, strain sur2, stronger effect = lower value 1.02 | locus YDR318W, strain mcm21, stronger effect = lower value 1 | locus YDR334W, strain swr1, stronger effect = lower value 1.01 | locus YDR335W, strain msn5, stronger effect = lower value 1.02 | locus YDR388W, stronger effect = lower value 0.99 | locus YDR392W, strain spt3, stronger effect = lower value 1.03 | locus YDR502C, strain sam2, stronger effect = lower value 1.02 | locus YEL003W, strain gim4, stronger effect = lower value 1.02 | locus YEL037C, strain rad23, stronger effect = lower value 1.02 | locus YEL061C, strain CIN8 (second series), stronger effect = lower value 1.02 | locus YEL061C, strain CIN8, stronger effect = lower value 0.995 | locus YER015W, strain faa2, stronger effect = lower value 1 | locus YER016W, strain bim1, stronger effect = lower value 1.02 | locus YER110C, stronger effect = lower value 0.981 | locus YER111C, strain swi4, stronger effect = lower value 1.03 | locus YER155C, strain BEM2 (second series), stronger effect = lower value 1.03 | locus YER155C, strain BEM2, stronger effect = lower value 0.998 | locus YER167W, strain BCK2, stronger effect = lower value 0.989 | locus YFR010W, strain ubp6, stronger effect = lower value 1.03 | locus YGL078C, strain dbp3, stronger effect = lower value 0.993 | locus YGL086W, strain mad1, stronger effect = lower value 0.933 | locus YGL167C, strain pmr1, stronger effect = lower value 1.04 | locus YGL173C, strain kem1, stronger effect = lower value 1.03 | locus YGL227W, strain vid30, stronger effect = lower value 1.02 | locus YGL240W, strain doc1, stronger effect = lower value 1.03 | locus YGL248W, strain PDE1, stronger effect = lower value 1.01 | locus YGL253W, strain hxk2, stronger effect = lower value 1.03 | locus YGR135W, strain pre9, stronger effect = lower value 1.03 | locus YGR252W, strain gcn5, stronger effect = lower value 1.05 | locus YHR013C, strain ard1, stronger effect = lower value 1.05 | locus YHR027C, strain rpn1, stronger effect = lower value 1.02 | locus YHR030C, strain SLT2, stronger effect = lower value 0.994 and 0.964 | locus YHR079C, strain IRE1 (second series), stronger effect = lower value 1 | locus YHR079C, strain IRE1, stronger effect = lower value 0.956 | locus YHR094C, strain hxt1, stronger effect = lower value 0.983 | locus YHR129C, strain ARP1, stronger effect = lower value 0.988 | locus YHR142W, strain chs7, stronger effect = lower value 1.04 | locus YHR200W, strain rpn10, stronger effect = lower value 0.986 | locus YIL066C, strain RNR3, stronger effect = lower value 0.971 | locus YIL073C, strain SPO22, stronger effect = lower value 1.01 | locus YIL125W, strain kgd1, stronger effect = lower value 0.99 | locus YIR030C, strain dcg1, stronger effect = lower value 0.993 | locus YJL092W, strain hpr5, stronger effect = lower value 1.02 | locus YJL095W, strain BCK1 (second series), stronger effect = lower value 1.02 | locus YJL095W, strain BCK1, stronger effect = lower value 1.02 and 0.989 | locus YJL115W, strain asf1, stronger effect = lower value 1.03 | locus YJL129C, strain trk1, stronger effect = lower value 1.03 | locus YJL134W, strain LCB3, stronger effect = lower value 0.985 | locus YJL154C, strain vps35, stronger effect = lower value 1.01 | locus YJL164C, strain tpk1, stronger effect = lower value 1.02 | locus YJL166W, strain qcr8, stronger effect = lower value 1.02 | locus YJL168C, strain set2, stronger effect = lower value 0.994 | locus YJL187C, strain SWE1 (second series), stronger effect = lower value 0.996 | locus YJL187C, strain SWE1, stronger effect = lower value 1.03 | locus YJR043C, strain POL32, stronger effect = lower value 0.961
